# Laboratory results taken from article doi:10.1101/2024.03.05.583629.
# Target: pT7_6His-AlfaTag-HOXD13 (human, UniProt P35453 263-343)
# Test: PADIT-seq
# Conditions: dsDNA, one strand shown
# Sequence of pT7_6His-AlfaTag-HOXD13 (P35453 263-343): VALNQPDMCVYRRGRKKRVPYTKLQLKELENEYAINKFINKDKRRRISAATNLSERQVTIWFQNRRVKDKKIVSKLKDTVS
row,Sequence,binding signal [log2FC]
1,CTCGAGGATATCAAGATCTGGCCTCGGCTTTTTAAAAGGAACCTCTAGCTAGCCGACTCACTATAGGGATAATCGCCCTGAGCAAAGACC,2.52 ± 0.0678
2,CTCGAGGATATCAAGATCTGGCCTCGGCGTTTTAGAGGGAACCTCTAGCTAGCCGACTCACTATAGGGATAATCGCCCTGAGCAAAGACC,1.24 ± 0.114
3,CTCGAGGATATCAAGATCTGGCCTCGGCCTTTTAATAGGAACCTCTAGCTAGCCGACTCACTATAGGGATAATCGCCCTGAGCAAAGACC,2.68 ± 0.0826
4,CTCGAGGATATCAAGATCTGGCCTCGGCATTGTAAAAGGAACCTCTAGCTAGCCGACTCACTATAGGGATAATCGCCCTGAGCAAAGACC,2.55 ± 0.0888
5,CTCGAGGATATCAAGATCTGGCCTCGGCCTTTTATGTGGAACCTCTAGCTAGCCGACTCACTATAGGGATAATCGCCCTGAGCAAAGACC,2.69 ± 0.0743
6,CTCGAGGATATCAAGATCTGGCCTCGGCAGTCTAAAAGGAACCTCTAGCTAGCCGACTCACTATAGGGATAATCGCCCTGAGCAAAGACC,-0.665 ± 0.0999
7,CTCGAGGATATCAAGATCTGGCCTCGGCTGGGTAAAAGGAACCTCTAGCTAGCCGACTCACTATAGGGATAATCGCCCTGAGCAAAGACC,-0.514 ± 0.0905
8,CTCGAGGATATCAAGATCTGGCCTCGGCCTTTTAGCGGGAACCTCTAGCTAGCCGACTCACTATAGGGATAATCGCCCTGAGCAAAGACC,0.142 ± 0.0994
9,CTCGAGGATATCAAGATCTGGCCTCGGCATTTTAGCGGGAACCTCTAGCTAGCCGACTCACTATAGGGATAATCGCCCTGAGCAAAGACC,0.146 ± 0.1
10,CTCGAGGATATCAAGATCTGGCCTCGGCATCGTAAAAGGAACCTCTAGCTAGCCGACTCACTATAGGGATAATCGCCCTGAGCAAAGACC,2.79 ± 0.0886
11,CTCGAGGATATCAAGATCTGGCCTCGGCCTTTTAACCGGAACCTCTAGCTAGCCGACTCACTATAGGGATAATCGCCCTGAGCAAAGACC,1.24 ± 0.0724
12,CTCGAGGATATCAAGATCTGGCCTCGGCGCAATAAAAGGAACCTCTAGCTAGCCGACTCACTATAGGGATAATCGCCCTGAGCAAAGACC,2.76 ± 0.0728
13,CTCGAGGATATCAAGATCTGGCCTCGGCATTTTAACCGGAACCTCTAGCTAGCCGACTCACTATAGGGATAATCGCCCTGAGCAAAGACC,1.17 ± 0.0785
14,CTCGAGGATATCAAGATCTGGCCTCGGCCCAATAAAAGGAACCTCTAGCTAGCCGACTCACTATAGGGATAATCGCCCTGAGCAAAGACC,2.95 ± 0.095
15,CTCGAGGATATCAAGATCTGGCCTCGGCCCCGTAAAAGGAACCTCTAGCTAGCCGACTCACTATAGGGATAATCGCCCTGAGCAAAGACC,2.52 ± 0.0899
16,CTCGAGGATATCAAGATCTGGCCTCGGCTTTTTATATGGAACCTCTAGCTAGCCGACTCACTATAGGGATAATCGCCCTGAGCAAAGACC,3.25 ± 0.0873
17,CTCGAGGATATCAAGATCTGGCCTCGGCGTTTTATGTGGAACCTCTAGCTAGCCGACTCACTATAGGGATAATCGCCCTGAGCAAAGACC,2.96 ± 0.0773
18,CTCGAGGATATCAAGATCTGGCCTCGGCGTTTTATAAGGAACCTCTAGCTAGCCGACTCACTATAGGGATAATCGCCCTGAGCAAAGACC,3.26 ± 0.0829
19,CTCGAGGATATCAAGATCTGGCCTCGGCCTTTTAATGGGAACCTCTAGCTAGCCGACTCACTATAGGGATAATCGCCCTGAGCAAAGACC,2.57 ± 0.0798

row,Sequence,binding signal [log2FC]
1,CTCGAGGATATCAAGATCTGGCCTCGGCTATATAAAAGGAACCTCTAGCTAGCCGACTCACTATAGGGATAATCGCCCTGAGCAAAGACC,2.63 ± 0.0902
2,CTCGAGGATATCAAGATCTGGCCTCGGCTTCATAAAAGGAACCTCTAGCTAGCCGACTCACTATAGGGATAATCGCCCTGAGCAAAGACC,2.49 ± 0.0838
3,CTCGAGGATATCAAGATCTGGCCTCGGCGTTTTACGTGGAACCTCTAGCTAGCCGACTCACTATAGGGATAATCGCCCTGAGCAAAGACC,2.36 ± 0.0852
4,CTCGAGGATATCAAGATCTGGCCTCGGCTTTCTAAAAGGAACCTCTAGCTAGCCGACTCACTATAGGGATAATCGCCCTGAGCAAAGACC,-0.511 ± 0.118
5,CTCGAGGATATCAAGATCTGGCCTCGGCCTTTTACTGGGAACCTCTAGCTAGCCGACTCACTATAGGGATAATCGCCCTGAGCAAAGACC,2.53 ± 0.0719
6,CTCGAGGATATCAAGATCTGGCCTCGGCGTTTTAAAGGGAACCTCTAGCTAGCCGACTCACTATAGGGATAATCGCCCTGAGCAAAGACC,2.48 ± 0.082
7,CTCGAGGATATCAAGATCTGGCCTCGGCCTTTTATAAGGAACCTCTAGCTAGCCGACTCACTATAGGGATAATCGCCCTGAGCAAAGACC,3.23 ± 0.0726
8,CTCGAGGATATCAAGATCTGGCCTCGGCCATCTAAAAGGAACCTCTAGCTAGCCGACTCACTATAGGGATAATCGCCCTGAGCAAAGACC,-0.085 ± 0.105
9,CTCGAGGATATCAAGATCTGGCCTCGGCTTAGTAAAAGGAACCTCTAGCTAGCCGACTCACTATAGGGATAATCGCCCTGAGCAAAGACC,1.23 ± 0.0947
10,CTCGAGGATATCAAGATCTGGCCTCGGCATTTTAAAGGGAACCTCTAGCTAGCCGACTCACTATAGGGATAATCGCCCTGAGCAAAGACC,2.62 ± 0.0783
11,CTCGAGGATATCAAGATCTGGCCTCGGCATTTTAGTTGGAACCTCTAGCTAGCCGACTCACTATAGGGATAATCGCCCTGAGCAAAGACC,0.276 ± 0.112
12,CTCGAGGATATCAAGATCTGGCCTCGGCCTTTTAGGTGGAACCTCTAGCTAGCCGACTCACTATAGGGATAATCGCCCTGAGCAAAGACC,0.366 ± 0.0957
13,CTCGAGGATATCAAGATCTGGCCTCGGCGTTTTAATGGGAACCTCTAGCTAGCCGACTCACTATAGGGATAATCGCCCTGAGCAAAGACC,2.46 ± 0.0744
14,CTCGAGGATATCAAGATCTGGCCTCGGCCCATTAAAAGGAACCTCTAGCTAGCCGACTCACTATAGGGATAATCGCCCTGAGCAAAGACC,2.92 ± 0.0908
15,CTCGAGGATATCAAGATCTGGCCTCGGCGTTTTATTCGGAACCTCTAGCTAGCCGACTCACTATAGGGATAATCGCCCTGAGCAAAGACC,1.73 ± 0.0989
16,CTCGAGGATATCAAGATCTGGCCTCGGCTTTTTAGTCGGAACCTCTAGCTAGCCGACTCACTATAGGGATAATCGCCCTGAGCAAAGACC,-0.553 ± 0.126
17,CTCGAGGATATCAAGATCTGGCCTCGGCCTTTTAAATGGAACCTCTAGCTAGCCGACTCACTATAGGGATAATCGCCCTGAGCAAAGACC,2.36 ± 0.0747
18,CTCGAGGATATCAAGATCTGGCCTCGGCTTCGTAAAAGGAACCTCTAGCTAGCCGACTCACTATAGGGATAATCGCCCTGAGCAAAGACC,1.86 ± 0.0804
19,CTCGAGGATATCAAGATCTGGCCTCGGCTGAATAAAAGGAACCTCTAGCTAGCCGACTCACTATAGGGATAATCGCCCTGAGCAAAGACC,0.859 ± 0.0895
